hcDAF-12 act – H. contortus DAF-12 nuclear receptor activators, primary screen, cell-based, luminescence, HEK293, lit1-tk-luc reporter; HEK293 hcDAF-12 lit1-tk-luc reporter; 0% DMSO, 100% Δ7-dafachronic acid; 370,000 tested, 1.4% active; activation, % at 6.8 µM; AID 652067, 2013;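 active = activation above the mean of all tested compounds plus 3 SD, cut at about 5.5% in these data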
DAX1 inh-1 – DAX1 (NR0B1) inhibitors, primary screen, cell-based, HEK293, Gal4-DAX1, luciferase luminescence; Nuclear receptor subfamily 0 group B member 1 (Homo sapiens), P51843; 340,000 tested, 0.99% active; inhibition, % at 6.75 µM; AID 504766, 2011; HEK293 Gal4-DAX1 luciferase reporter;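 active = inhibition above the mean over all tested compounds plus 3 SD, cut at about 4.2% in these data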;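 note: inhibition shows as a rise in luminescence from relieved DAX1 repression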
AHR act – AHR activators, primary screen, cell-based, luminescence, luciferase reporter, human | Aryl hydrocarbon receptor (Homo sapiens), P35869 | AID 2796, 2010 | AHR-responsive luciferase reporter cells | activation, % at 5 µM | 320,000 tested, 2.5% active; in the data active = activation above about 47%
ssDAF-12 act – S. stercoralis DAF-12 nuclear receptor activators, primary screen, cell-based, luminescence, HEK293, GRIP1 co-expression, lit1-tk-luc; HEK293 ssDAF-12/GRIP1 lit1-tk-luc reporter; % of 3 µM dafachronic acid response; activation, % at 6.8 µM; 370,000 tested, 1% active; Nuclear hormone receptor DAF-12 (Strongyloides stercoralis);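 active = activation above the mean over all tested compounds plus 3 SD, cut at about 0.9% in these data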
DAX1 inh-2 – DAX1 (NR0B1) inhibitors on StAR promoter, primary screen, cell-based, luminescence, SF-1 (NR5A1), full-length DAX-1 | HEK293T StAR-luciferase reporter, SF-1/DAX-1 repression relief | inhibition, % at 6.8 µM | AID 652010, 2013 | 370,000 tested, 1.1% active;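 active = inhibition above the mean over all tested compounds plus 3 SD, cut at about 3.6% in these data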;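 note: higher inhibition means more luminescence from relief of DAX-1 repression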
hgDAF-12 ag – H. glycines DAF-12 receptor agonists, primary screen, cell-based, luminescence, HEK293, GAL4 fusion, UAS-luciferase; HEK293 GAL4-hgDAF12 UAS-luciferase reporter, agonist luminescence; normalized to butyrate control; AID 687014, 2013; Nuclear hormone receptor DAF-12 (Heterodera glycines), GAL4 fusion; activation, % at 6.8 µM; 370,000 tested, 1.8% active;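 active = activation above a cutoff set at the mean of all screened compounds plus 3 SD, cut at about 10% in these data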
AHR act confirm – AHR activators, confirmation, cell-based, luminescence, luciferase reporter, human; activation, % at 9 µM; 2,300 tested, 87% active; shares compounds with AHR act; human cells, AHR-responsive luciferase reporter; in the data active = activation above about 49%;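 note: HepG2 hepatoma cells carrying a DRE-driven firefly luciferase reporter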
PXR act counter – human PXR activators, counter-screen for AHR activator project, cell-based, luciferase luminescence. AID 434939, 2010. 2,300 tested, 88% active. shares compounds with AHR act. activation, % at 11.6 µM. cell-based PXR reporter; in the data active = activation above about 11%;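 note: human hepatoma DPX-2 cells expressing full-length human PXR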
DAX1 inh confirm – DAX1 (NR0B1) inhibitors relieving SF-1 repression, confirmation, cell-based, luminescence, HEK293T, full-length DAX-1, SF-1 activated StAR promoter; shares compounds with DAX1 inh-2; HEK293T StAR-promoter luciferase reporter, SF-1/DAX-1 repression; inhibition, % at 6.8 µM; 2,400 tested, 87% active; AID 652134, 2013;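 active = inhibition above the average of every tested compound plus 3 SD, cut at about 3.8% in these data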
SF1 mutant ctr – StAR reporter signal changes without DAX1, counter-screen for DAX1 inhibitor project, cell-based, luminescence, AF-2 mutant SF-1, transactivation | shares compounds with DAX1 inh-2 | HEK293 StAR-luciferase, SF-1 AF2 mutant | inhibition, % at 6.8 µM | 2,400 tested, 78% active | AID 652136, 2013;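 active = inhibition above the mean of all tested compounds plus 3 SD, cut at about 3% in these data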
LXR ag – LXR agonists, Gal4 luciferase reporter, confirmation, counter-screen for hcDAF-12 agonist project, cell-based, luminescence, HEK293, H. contortus campaign | shares compounds with hcDAF-12 act | HEK293 Gal4-LXR tk-luc reporter, 24 h; normalized: DMSO 0%, positive control 100% | activation, % at 6.8 µM | 3,400 tested, under 10 active;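 active = mean percent activation of the reporter above a cutoff set as the average over tested compounds plus their standard deviation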
Target sequence (P55055 whole entry, looked up, the tested form may be a part): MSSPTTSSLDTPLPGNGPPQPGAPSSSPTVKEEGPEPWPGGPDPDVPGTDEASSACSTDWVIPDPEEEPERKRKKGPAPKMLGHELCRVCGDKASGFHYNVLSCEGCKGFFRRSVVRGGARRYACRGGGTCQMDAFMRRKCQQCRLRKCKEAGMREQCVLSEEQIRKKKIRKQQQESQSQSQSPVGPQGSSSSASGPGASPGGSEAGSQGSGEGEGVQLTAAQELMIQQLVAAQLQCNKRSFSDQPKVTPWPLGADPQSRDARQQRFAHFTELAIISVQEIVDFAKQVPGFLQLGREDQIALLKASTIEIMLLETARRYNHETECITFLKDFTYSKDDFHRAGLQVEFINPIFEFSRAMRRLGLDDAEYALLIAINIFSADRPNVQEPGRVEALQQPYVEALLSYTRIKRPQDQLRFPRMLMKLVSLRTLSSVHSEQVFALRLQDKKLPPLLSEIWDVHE
hcDAF12 conf – H. contortus DAF-12 receptor agonists, confirmation, cell-based, luminescence, HEK293, lit1-tk-luc, triplicate. shares compounds with hcDAF-12 act. 3,400 tested, 61% active. AID 743032, 2013. activation, % at 6.8 µM. HEK293 hcDAF-12 lit1-tk-luc reporter; % of Δ7-dafachronic acid response;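 active = mean activation across triplicate tests above the threshold derived from the earlier primary screen, cut at about 5.5% in these data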
Large screens that a line does not name were inactive (follow-up assays come after a bar, where shown). Rows were chosen to be rich in hits. Some 5.7% of all compounds tested hit in one or more screens of this group.

c1ccc2c(c1)oc1c(Nc3ccc4c(c3)OCCO4)ncnc12	hcDAF-12 act 9.1, AHR act 95.3, hgDAF-12 ag 12.2 | AHR act confirm 109.7 | PXR act counter 18.6 | LXR ag inactive | hcDAF12 conf 6.4
COc1cccc2sc3cc(NCc4ccc(C)o4)ccc3c(=O)c12	AHR act 96 | AHR act confirm 95 | PXR act counter 55
CCCn1c(NC(=S)Nc2ccccc2)nc2ccccc21	AHR act 83 | AHR act confirm 75 | PXR act counter 11
COc1ccc(N=Cc2c(O)[nH]c3ccccc23)cc1	hcDAF-12 act 6.9, AHR act 128.9, ssDAF-12 act 1.1, DAX1 inh-2 4.2, hgDAF-12 ag 12.9 | AHR act confirm 66.5 | PXR act counter 17.5 | LXR ag inactive | hcDAF12 conf 10.7
COc1ccccc1C(=O)Nc1cccc(SC)c1	AHR act 83.4 | AHR act confirm 85.4 | PXR act counter 22.5
COCCn1c(-c2ccc(Br)cc2)csc1=Nc1cccnc1	none
Cc1nn(S(=O)(=O)N(C)C)c(C)c1CN1C(=O)c2ccccc2C1=O	none
COc1ccc2nc(NC(=O)CSCc3c(C)noc3C)sc2c1	none
COc1cc(NC(=O)C/C(C)=N/NC(=O)C(=O)NC2CCCCC2)c(OC)cc1Cl	AHR act 97 | AHR act confirm inactive | PXR act counter inactive
CCC(=O)Nc1ccc(S(=O)(=O)N2CCc3ccccc32)cc1	none
COc1ccccc1NC(=O)c1ccc(SCC(=O)NCc2ccccc2Cl)c([N+](=O)[O-])c1	AHR act 99 | AHR act confirm 120 | PXR act counter 135
COc1ccc(CNC(=O)CN(Cc2ccccc2OC)C(=O)c2csnn2)cc1	none
Cn1c(N)c(C(=O)Nc2ccccc2)c(=O)[nH]c1=O	none (no result: DAX1 inh-1)
CC(=O)c1cccc(CN2CCCC(N3CCN(c4ccccc4F)CC3)C2)c1 (centres undefined)	none
COC(=O)c1c(NS(=O)(=O)c2ccc3ccccc3c2)sc2c1CCCC2	none
Nc1ccc(Br)c[n+]1Cc1cccc2cccnc12	none
CN(CCO)c1c2c(nc3cc(-c4cccc(F)c4)nn13)CCCC2	AHR act 89.1, DAX1 inh-2 6.4 | AHR act confirm 91.9 | PXR act counter 64.2 | DAX1 inh confirm 10.4 | SF1 mutant ctr 4.0
O=C(Cn1nnc(-c2ccc3c(c2)OCO3)n1)NCc1ccccc1	none
COc1cccc(NC(=O)Nc2ccc3c(c2)OCO3)c1	AHR act 109.5, DAX1 inh-2 8.4 | AHR act confirm 64.6 | PXR act counter 38.5 | DAX1 inh confirm 6.2 | SF1 mutant ctr 4.9
N#Cc1c(N2CCOCC2)nc(N2CCCCC2)c2c1CCN(C1CCCCC1)C2	none (no result: hcDAF-12 act, DAX1 inh-1, ssDAF-12 act, DAX1 inh-2, hgDAF-12 ag)
CCn1c(C)csc1=NC(=O)c1ccccc1O	hcDAF-12 act 6.3, AHR act 93 | AHR act confirm 95 | PXR act counter 15
Cc1ccc(Cc2c(-c3cccc(Br)c3)nc3ccc(Cl)cn23)cc1	none (no result: DAX1 inh-1, AHR act)
CCC(C(=O)NC1CC1)n1nc(C)c2c(C)n(-c3ccc(C)cc3)nc2c1=O (centres undefined)	none
O=[N+]([O-])c1ccc2ncnc(Nc3ccc4c(c3)OCCO4)c2c1	none
COc1c(C(=O)Nc2nnc(C3CC3)s2)csc1Cl	hcDAF-12 act 8.1, AHR act 113.5, ssDAF-12 act 2.1, DAX1 inh-2 7.0 | AHR act confirm 157.0 | PXR act counter 78.6 | DAX1 inh confirm 6.2 | SF1 mutant ctr 9.1 | LXR ag inactive | hcDAF12 conf 9.5
O=C(COc1cccc(Br)c1)NN=C1c2ccccc2-c2ccccc21	none
Nn1c(=O)[nH]c2c([nH]c3ccccc32)c1=O	none
O=C(NC(=S)Nc1ccccc1O)c1ccccc1Cl	hcDAF-12 act 7.7, AHR act 89.0, ssDAF-12 act 1.5, hgDAF-12 ag 12.5 | AHR act confirm 127.5 | PXR act counter 20.9 | LXR ag inactive | hcDAF12 conf 6.2
O=C(NCc1cccnc1)c1ccc(NC(=O)c2ccco2)cc1	none
O=c1c2ccccc2[nH]c(=S)n1CCc1ccccc1	hcDAF-12 act 8.1, AHR act 121.0 | AHR act confirm 159.0 | PXR act counter 38.2 | LXR ag inactive | hcDAF12 conf 5.7
CC(=O)c1cccc(NC(=S)NC(=O)c2ccccc2Cl)c1	none
COc1ccc(-c2nsc3c(N4CCN(C(=O)c5ccco5)CC4)ncnc23)cc1	none
COc1cc(C(=O)NNC(=O)c2cc(-c3ccccc3)n[nH]2)cc(OC)c1C	none

Screening results (PubChem BioAssay)
